Experimental data from PubChem BioAssay (NCI).
Compounds without any hit were thinned out: in the full panel of roughly 83,000, 20% have a hit.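 Negative percent growth values reflect cell death: -40 means 40% of the cells present at the start died, and -100 means all died.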 A number with no mark means an inactive call. Calls of active or inactive are those of the source. The calls were made as follows: active = growth percent below 10; inactive = the rest.

Assays:
Experiment in all cases: NCI-60 one-dose screen, 48 h (100 = growth as untreated, 0 = no growth, -100 = all killed)
Details in all cases: 10 µM unless noted
SK-MEL-2 melanoma = tested on: SK-MEL-2 melanoma
EKVX NSCLC = tested on: EKVX NSCLC
SN12C renal = tested on: SN12C renal
UO-31 renal = tested on: UO-31 renal
TK-10 renal = tested on: TK-10 renal
ACHN renal = tested on: ACHN renal
CAKI-1 renal = tested on: CAKI-1 renal
A498 renal = tested on: A498 renal
CCRF-CEM leukemia = tested on: CCRF-CEM leukemia
MOLT-4 leukemia = tested on: MOLT-4 leukemia
SR leukemia = tested on: SR leukemia
RPMI-8226 leukemia = tested on: RPMI-8226 leukemia
OVCAR-8 ovarian = tested on: OVCAR-8 ovarian
OVCAR-5 ovarian = tested on: OVCAR-5 ovarian
OVCAR-4 ovarian = tested on: OVCAR-4 ovarian
SK-OV-3 ovarian = tested on: SK-OV-3 ovarian
IGROV1 ovarian = tested on: IGROV1 ovarian
OVCAR-3 ovarian = tested on: OVCAR-3 ovarian
HS 578T breast = tested on: HS 578T breast
NCI/ADR-RES ovarian = tested on: NCI/ADR-RES ovarian

Compound | growth (SK-MEL-2 melanoma) | growth (EKVX NSCLC) [%] | growth (SN12C renal) | growth (UO-31 renal) | growth (TK-10 renal) | growth (ACHN renal) | growth (CAKI-1 renal) | growth (A498 renal) | growth (CCRF-CEM leukemia) [%] | growth (MOLT-4 leukemia) | growth (SR leukemia) | growth (RPMI-8226 leukemia) [%] | growth (OVCAR-8 ovarian) | growth (OVCAR-5 ovarian) [%] | growth (OVCAR-4 ovarian) | growth (SK-OV-3 ovarian) | growth (IGROV1 ovarian) | growth (OVCAR-3 ovarian) | growth (HS 578T breast) | growth (NCI/ADR-RES ovarian)
CC(C)c1sc(NC(=O)c2cc(NC(=O)c3cc(NC(=O)c4nccn4C)cn3C)cn2C)nc1C(=O)NCCCN(C)C | 80.8% | 105 | 85.7% | 98.1% | 97.9% | 108% | 102% | 116% | 19.3 | 65.8% | 17.5% | 104 | 81.2% | 105 | 75.3% | 60% | 82.5% | 70.9% | 90.3% | 111%
CCCSc1nc(Nc2ccc(S(N)(=O)=O)cc2)c(C#N)c(-c2ccc(Cl)cc2)n1 | 67.9% | 50.6 | -16.2% (active) | -68.6% (active) | -16.4% (active) | -66.8% (active) | -54.5% (active) | -41.8% (active) | 81.4 | 50.4% | 18.5% | 11.2 | 15.2% | 61.1 | 7.47% (active) | -32.6% (active) | 43% | 31.7% | 12.5% | 26.8%
COc1ccc(NC(=O)[C@H](CO)NC(=O)OC(C)(C)C)cc1C(=O)Nc1cccc(C2CC(=O)c3c(cc(OC)c(OC)c3OC)O2)c1 (stereo not given in full) | 53.1% | 81.2 | 49% | 40.4% | 103% | 56.2% | 38.6% | 105% | 23.3 | 16.2% | 25.3% | 23 | 26.3% | 113 | 57.7% | 87.8% | 43.1% | 47.7% | 53.6% | 71.6%
O=C(COc1ccc2c(c1)CCCC(=O)N2)NCc1ccccc1 | 87.1% | 95.2 | 108% | 84.7% | 110% | 103% | 92.7% | 94.6% | 78 | 80.6% | 27.6% | 94.9 | 99.5% | 101 | 92% | 89.5% | 111% | 85.4% | 94.2% | 80.2%
Cn1cc(-c2nnc(N)nc2-c2c[nH]c3ccc(F)cc23)c2cccnc21 | 15.7% | 62.4 | 45.9% | 48.4% | 82.4% | 54.6% | 45.7% | 86.2% | 47.9 | 28.9% | 25.5% | 49.1 | 49.3% | 83.3 | 77.6% | 65.8% | 40.7% | 25.3% | 42% | 72.9%
CCOC(=O)C(N=Nc1ccc(S(=O)(=O)N=C(N)N)cc1)C(C)=O (stereo not given) | 119% | 111 | 101% | 97.6% | 88.6% | 98.2% | 96.3% | 102% | 101 | 110% | 99.4% | 98.5 | 104% | 104 | 105% | 138% | 110% | 113% | 111% | 113%
C/C(=N\N=C\c1cc([N+](=O)[O-])ccc1Cl)c1ccc2c(c1)Nc1ccccc1S2 | 90.5% | 48.5 | 12.4% | -13.7% (active) | 8.88% (active) | -43.5% (active) | 31.3% | 6.23% (active) | 55 | 44% | 31.3% | 71.7 | 16.6% | 69.4 | -10.7% (active) | 40.4% | 40% | -4% (active) | 27.1% | 55%
COc1cc2oc(-c3cccc(C(=O)Nc4cccc([N+](=O)[O-])c4)c3)cc(=O)c2c(OC)c1OC | -0.125% (active) | 41.6 | 25.8% | 0.82% (active) | 37.2% | 16.2% | 8.83% (active) | 3.68% (active) | 84.1 | 64.6% | 55% | 68.9 | 5.89% (active) | 83.5 | -6.32% (active) | -9.46% (active) | 22.1% | 26.7% | -5.03% (active) | -18.2% (active)
COc1cc(C2CC(c3ccc(S(=O)(=O)NCCNc4nc(Nc5ccc(F)cc5)nc(N(C)C)n4)cc3)=Nc3c(N)nc(N)nc3N2)cc(OC)c1OC (stereo not given) | 90.8% | 87.3 | 83.9% | 86.1% | 95.4% | 96.8% | 90.4% | 86.8% | 33.8 | 34.4% | 36.1% | 24.8 | 93.1% | 98.4 | 85.6% | 110% | 81.7% | 93.6% | 76.5% | 95.6%
COc1c(F)ccc(C(=O)Nc2ccc3nc(NC(=O)C4CCCN(S(=O)(=O)C5CC5)C4)sc3c2)c1F (stereo not given) | 54.9% | 31.5 | 65% | 43.1% | 74.5% | 47% | 46.6% | 76% | 18 | 3.08% (active) | 10.3% | 19 | 36.4% | 77.4 | 38.5% | 43.7% | 69.3% | 66.5% | 17.6% | 33.2%
COc1c(F)ccc(C(=O)Nc2ccc3nc(NC(=O)C4CCCN(S(=O)(=O)c5ccc(Br)s5)C4)sc3c2)c1F (stereo not given) | 81.8% | 81.2 | 85.9% | 77.6% | 116% | 77.2% | 82.6% | 104% | 75 | 48.5% | 44.3% | 46.7 | 94.9% | 105 | 67.9% | 109% | 81.5% | 85.8% | 58.8% | 84.8%
CCCCSc1nc(Nc2ccc(S(N)(=O)=O)cc2)c(C#N)c(-c2cc(OC)c(OC)c(OC)c2)n1 | 87.7% | 55.2 | 23.1% | 12.1% | 82.2% | 12.2% | 34.9% | 88.1% | 22.1 | -29.9% (active) | 8.85% (active) | 10.7 | 31.5% | 53.7 | 40.2% | 105% | 46.8% | 49.8% | 67.8% | 32.5%
Cc1nc(Nc2ncc(C(=O)Nc3c(C)cccc3Cl)s2)cc(N2CCN(CCCNC(=O)COc3ccc(C4CCC(=O)NC4=O)cc3)CC2)n1 (stereo not given) | 109% | 58.6 | 25.2% | 38.4% | -7.44% (active) | 8.27% (active) | -30.7% (active) | 7.95% (active) | 95.1 | 48.9% | 20% | 76.4 | 34% | 26.3 | 85.8% | -17.9% (active) | -45.2% (active) | 72% | -16% (active) | 106%
COc1cc2c(c(OC)c1OC)C(=O)CC(c1cccc(NC(=O)c3cc(NC(=O)[C@@H](N)CO)ccc3C)c1)O2 (stereo not given in full) | 111% | 108 | 102% | 92% | 105% | 107% | 99.9% | 126% | 102 | 114% | 100% | 108 | 104% | 101 | 112% | 111% | 114% | 121% | 110% | 104%
N/C(=N\c1nc2ccccc2s1)NC(=O)Nc1c(Cl)cccc1Cl | 6% (active) | 37.6 | 30.4% | 47.6% | 93.8% | 48.1% | 32% | 94.3% | 30 | 30% | 17.2% | 17.2 | 49.5% | 49.3 | 56.7% | 65.2% | 49.4% | 28.2% | 34.4% | 7.17% (active)
